# The campaign covered roughly 66,000 compounds. About 960 (1.5%) showed an effect of 50% or more. The sample as a whole holds a higher share of strong results than the screen did.
# Tested on: Trypanosoma brucei
# Test: Trypanosoma brucei 72 hour study
# Type: functional, organism-based
# Set-up: scale not given: in the data most compounds retested in dose-response had high values
smiles,measurement,setting,value
O=C(O)C(F)(F)F.c1ccc(N2CCCC3(COCCN(c4nccs4)C3)C2)nc1 (stereo not given),Percent Effect,"30 µM, 30.03 µM",23.77%
CCc1ccc(C2NCCc3cc4c(cc32)OCCO4)cc1 (stereo not given),Percent Effect,"30.3 µM, […]",67.24%
CC(C)c1nnc2ccc(N3CCC(C(=O)Nc4nccs4)CC3)nn12,Percent Effect,"30 µM, 30.03 µM",61.33%
CCOC(=O)N1CCc2ccccc2C12CCNCC2.Cl,Percent Effect,"30.3 µM, […]",-45.47%
COc1ccc2c(ccn2CCCN)c1.O=C(O)C(=O)O,Percent Effect,"30 µM, 30.03 µM",0.08661%
Cc1cc(NCCN)nc2ccccc12.O=[N+]([O-])O,Percent Effect,"30.3 µM, […]",-46.24%
CC(O)(CNC(=O)c1cccnc1-n1cccn1)c1ccsc1 (stereo not given),Percent Effect,"30 µM, 30.03 µM",-28.28%
O=C(NCC1CCCN(Cc2cccc3nonc23)C1)c1ccc[nH]1 (stereo not given),Percent Effect,"30 µM, 30.03 µM",-46.2%
CN(C)[C@@H]1CN(Cc2ccccn2)C[C@H]1c1cn(C)c2ccccc12.Cl,Percent Effect,"30.3 µM, […]",22.59%
CCc1nc(C)cc(N2CCCC(C(=O)c3ccc(OC)cc3C)C2)n1 (stereo not given),Percent Effect,"30.3 µM, […]",68.93%
Cc1cnn(CCC(=O)N2CCN(C(=O)C3CC3)[C@@H]3CS(=O)(=O)C[C@@H]32)c1,Percent Effect,"30 µM, 30.03 µM",64.13%
CC(Nc1c(F)cc(C#N)cc1F)c1cccc(S(N)(=O)=O)c1 (stereo not given),Percent Effect,"30 µM, 30.03 µM",39.53%
Cn1cc(-c2csc(N3CCSCC3)n2)cn1,Percent Effect,"30 µM, 30.03 µM",-20.97%
CNC(=O)Nc1cc(-c2ccccc2C)nn1CCO,Percent Effect,"30 µM, 30.03 µM",-25.05%
Cl.Cl.O=C(NCc1cncc2c1CCN(C1CCOC1)C2)c1ccco1 (stereo not given),Percent Effect,"30.3 µM, […]",-14.18%
NC(=O)NCC1CCCCN1C(=O)c1cc(F)cc(F)c1 (stereo not given),Percent Effect,"30.3 µM, […]",-17.02%
COc1cccc(N2CCN(CC(O)c3cc(C)ccc3C)CC2)c1 (stereo not given),Percent Effect,"30 µM, 30.03 µM",-36.53%
COc1ccc2c(c1)c(-c1nc(C)ncc1CN)cn2C,Percent Effect,"30.3 µM, […]",-32.27%
O=C(Cn1ccc2c(Cl)cccc21)N[C@@H](C(=O)O)c1ccccc1,Percent Effect,"30 µM, 30.03 µM",60.67%
CCc1cc(N2C[C@H](C3CC3)[C@@H](N)C2)nc(N2CCCC2)n1,Percent Effect,"30 µM, 30.03 µM",72.1%
CCCc1ccc(N2CCN(Cc3nc4ccccc4n3C)CC2)cc1,Percent Effect,"30 µM, 30.03 µM",90.43%
COc1cc(N2C[C@@H]3COC[C@]3(COCc3ccncc3)C2)ncn1.O=C(O)C(F)(F)F.O=C(O)C(F)(F)F,Percent Effect,"30 µM, 30.03 µM",-12.8%
CCN(C)c1ncnc2c1CCN(C(=O)Cc1ccccn1)CC2.O=C(O)C(F)(F)F,Percent Effect,"30 µM, 30.03 µM",-43.42%
CN(C)S(=O)(=O)c1ccc(-c2nc(C#N)c(NC3CCCCC3)o2)o1,Percent Effect,"30 µM, 30.03 µM",-26.33%
Cc1nn(CCO)c(C)c1-c1cc(C(C)(C)C)nc(N)c1C#N,Percent Effect,"30.3 µM, […]",0.04143%
COCCn1c2c(ccc1=O)CC(NS(C)(=O)=O)CC2 (stereo not given),Percent Effect,"30 µM, 30.03 µM",-56.59%
O=C(C1CCOCC1)N1CCO[C@H]2[C@H](OCc3ccncc3)CC[C@@H]21.O=C(O)C(F)(F)F,Percent Effect,"30 µM, 30.03 µM",-17.19%
CC(C)CC(=O)N1CC[C@H]2N(C)CC[C@@]2(C(=O)Nc2ccccc2)CC1.O=C(O)C(F)(F)F,Percent Effect,"30 µM, 30.03 µM",-17.6%
CC(C)n1ccnc1C1CCCN(c2ccnc3ccccc23)C1 (stereo not given),Percent Effect,"30 µM, 30.03 µM",44.45%
O=C(CCCn1ccnc1)NC1CCCN(c2ccccc2Cl)C1 (stereo not given),Percent Effect,"30 µM, 30.03 µM",-36.7%
Cc1nc(CN2CCO[C@@H]3CN(Cc4nccs4)C[C@@H]3C2)cs1.O=C(O)C(F)(F)F.O=C(O)C(F)(F)F,Percent Effect,"30 µM, 30.03 µM",45.29%
CC(Nc1ccc(C#N)cc1F)c1cccc(S(N)(=O)=O)c1 (stereo not given),Percent Effect,"30 µM, 30.03 µM",35.16%
COc1ccccc1CC1CCCN(CCN2CCOC2=O)C1 (stereo not given),Percent Effect,"30.3 µM, […]",99.68%
CCCOCCCNc1nccc(-c2cn(C)nc2C)n1,Percent Effect,"30 µM, 30.03 µM",60.81%
Cc1ccc(NC2CCN(C(=O)c3ccsc3)CC2)nn1,Percent Effect,"30 µM, 30.03 µM",-24.89%
Cc1nc(Nc2ncccn2)cc(C2CCCN2CC(C)C)n1 (stereo not given),Percent Effect,"30 µM, 30.03 µM",-16.62%
Cn1cccc1C(O)CNS(=O)(=O)c1ccccc1F (stereo not given),Percent Effect,"30.3 µM, […]",21.76%
Cc1nc(CN2CCCC3(CCN(c4cnn(C)c4)C3=O)C2)cs1.O=C(O)C(F)(F)F (stereo not given),Percent Effect,"30.3 µM, […]",-9.884%
Fc1cccc(N2CCCC3(C2)CN(c2ncccn2)CCO3)c1.O=C(O)C(F)(F)F.O=C(O)C(F)(F)F (stereo not given),Percent Effect,"30 µM, 30.03 µM",-26.54%
COc1c(C2CCCN2C(=O)c2ccc(O)nc2)c(C)nn1C (stereo not given),Percent Effect,10 µM,-34.15%
COCCCN1CC2(CCN(C(=O)c3ncc(F)cc3F)CC2)CC1=O,Percent Effect,"30 µM, 30.03 µM",-16.91%
Cl.O=C(NCc1ccc(F)cc1)N1CCN(CC(O)C2CC2)CC1 (stereo not given),Percent Effect,"30.3 µM, […]",2.371%
Cc1nc[nH]c1CN1CCc2nc3scc(C)c3c(=O)n2CC1.Cl,Percent Effect,"30.3 µM, […]",-39.02%
Fc1cccc(Oc2nccnc2C2CCN(C3CCOCC3)CC2)c1,Percent Effect,"30.3 µM, […]",-17.84%
CCn1nc(C)c(CN(CCCOC)Cc2ccccn2)c1C.O=C(O)CC(O)(CC(=O)O)C(=O)O,Percent Effect,"30.3 µM, […]",-0.7195%

# — ChEMBL document CHEMBL3988442, “University of Dundee, Small-Polar-MMV Screening Library” (2021)
